{"source": "PubChem BioAssay (EPA / NIEHS)", "note": "“And” between values parts separate entries of the source, which are not always exact repeats. Equal entries are not always repeated. The source made the active and inactive calls. How the source made its calls: active means hit-call score of the fitted dose curve at least 0.9, where 1 is the maximum; inactive means score below 0.9."}
{"experiment": "BSK_IMphg_SRB: Viability Assessment in the BioMAP Diversity Plus: IMphg Assay (AID 2284292);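 further: measured one day after compound addition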", "settings": "primary human endothelial cells with macrophages", "description": "BSK_IMphg is a cell-based, multiplexed-readout assay that uses venular endothelial cells and macrophages, a human vascular primary cell, with measurements taken at 24 hours after chemical dosing in a microplate: 96-well plate.BSK_IMphg_SRB is an assay component measured in the BSK_IMphg assay. It measures […] related to cell death using Sulforhodamine staining technology.Data from the assay component BSK_IMphg_SRB was analyzed at the endpoint, BSK_IMphg_SRB, in the positive analysis fitting direction relative to DMSO as the negative control and baseline of activity. Using a type of viability reporter, gain or loss-of-signal activity can be used to understand protein changes. To generalize the intended target to other relatable targets, this assay endpoint is annotated to the 'cell morphology' intended target family, where the subfamily is 'cell conformation'.\nThe levels of cell surface (or secreted, indicated by the prefix \"s\") biomarker endpoints were measured by ELISA. Overt cytotoxicity to cells in confluent adherent cultures (all systems other than the BT system) was assessed by measuring total protein levels using sulforhodamine B (SRB) staining in parallel cultures at the time of biomarker measurements, indicated as SRB endpoints. For proliferation assays for adherent cell types, individual cell types are cultured at sub-confluence and relative cell numbers quantified by SRB staining at time points optimized for each system (48 h: 3C and CASM3C systems; 72 h: BT and HDF3CGF systems; 96 h: SAg system). SRB was performed by staining cells with 0.1% SRB after fixation with 10% TCA and reading wells at 560 nm.Viability and proliferation of PBMC (T cells) was quantified by Alamar Blue reduction for the SAg and BT systems. For PBMC viability (referred to as PBMC Cytotoxicity within the assay endpoint names), cells were plated (75,000/well in a 96-well plate) and then chemical samples added for 1 h before addition of activators, SEB and TSST-1 (20 ng/mL final concentration each). Cells were incubated for 90 h. Then, Alamar Blue (20 uL/well) (Invitrogen, Cat DAL1100) was added for 6 h, and the plates were read with a fluorescence microplate reader at 546/580 nm (excitation/emission). For PBMC proliferation, cells were plated and activated as above but incubated for only 16 h prior to addition of Alamar Blue. Plates were read after 6 h."}
{"smiles": "OCC(F)(F)OC(F)(F)C(F)(F)OC(F)(F)C(F)(F)OC(F)(F)CO", "outcome": "inactive"}
{"smiles": "O=C(O)C(F)(F)OC(F)(F)C(F)(F)OC(F)(F)F", "outcome": "inactive"}
{"smiles": "COC(=O)C(F)(F)C(F)(F)OC(F)(C(F)(F)F)C(F)(F)OC(F)=C(F)F", "note": "(centres undefined)", "outcome": "inactive"}
{"smiles": "O=C(O)C(F)(F)OC(F)(F)C(F)(F)OC(F)(F)C(=O)O", "outcome": "inactive"}
{"smiles": "OCC(F)(F)OC(F)(F)C(F)(F)OC(F)(F)CO", "outcome": "inactive"}
{"smiles": "OCC(F)(F)OC(F)(F)C(F)(F)OC(F)(F)C(F)(F)OC(F)(F)F", "AC50": "47.8 µM (active) and 53.7 µM (active)"}
{"smiles": "O=C(O)C(F)(F)C(F)(F)C(=O)O", "outcome": "inactive"}
{"smiles": "O=C(O)C(F)(OC(F)(F)C(F)(F)C(F)(F)F)C(F)(F)F", "note": "(centres undefined)", "outcome": "inactive"}
{"smiles": "O=C(O)C=CC(F)(C(F)(F)F)C(F)(F)F", "outcome": "inactive"}
{"smiles": "O=S(=O)(F)C(F)(F)C(F)(F)C(F)(F)C(F)(F)C(F)(F)C(F)(F)C(F)(F)C(F)(F)F", "outcome": "inactive"}
{"smiles": "CC(O)C(F)(F)C(F)(F)F", "note": "(centres undefined)", "outcome": "inactive"}
{"smiles": "NC(=O)C(F)(F)C(F)(F)F", "outcome": "inactive"}
{"smiles": "FC(F)(F)C(F)(C(F)(F)F)C(F)(F)C(F)(F)CC1CO1", "note": "(centres undefined)", "outcome": "inactive"}
{"smiles": "C=CC(=O)OCC(F)(F)C(F)F", "outcome": "inactive"}
